We go through 36 compounds from ChEMBL document CHEMBL3433997, “St. Jude Leishmania screening dataset” (2016).

Structures are written as SMILES.

Common to all, as to assay type: functional
Assay [1] has as its target Solute carrier family 2, facilitated glucose transporter member 1 (Homo sapiens) (UniProt P11166). The assay can be described thus: ST_JUDE_LEISH: Cytotoxicity at 2uM final concentration against transgenic Leishmania Mexicana promastigotes LmGLUT1 that are glucose transport deficient and complemented with the human glucose transporter GLUT1. Activity is measured by DNA content using SYBR green in vitro.

Assay [2] concerns the target Hexose transporter 1 (Plasmodium falciparum) (UniProt O97467). As to the kind of experiment: ST_JUDE_LEISH: Cytotoxicity at 2uM final concentration against transgenic Leishmania Mexicana promastigotes LmPfHT that are glucose transport deficient and complemented with the Plasmodium falciparum hexose transporter. Activity is measured by DNA content using SYBR green in vitro.

Assay [3] deals with Glucose transporter (Leishmania mexicana) (UniProt O61059). As to the kind of experiment: ST_JUDE_LEISH: Cytotoxicity at 2uM final concentration against transgenic Leishmania Mexicana promastigotes LmGT2 that are glucose transport deficient and complemented with the L. Mexicana glucose transporter 2. Activity is measured by DNA content using SYBR green in vitro.

Solute carrier family 2, facilitated glucose transporter member 1 (Homo sapiens), sequence (P11166 whole entry): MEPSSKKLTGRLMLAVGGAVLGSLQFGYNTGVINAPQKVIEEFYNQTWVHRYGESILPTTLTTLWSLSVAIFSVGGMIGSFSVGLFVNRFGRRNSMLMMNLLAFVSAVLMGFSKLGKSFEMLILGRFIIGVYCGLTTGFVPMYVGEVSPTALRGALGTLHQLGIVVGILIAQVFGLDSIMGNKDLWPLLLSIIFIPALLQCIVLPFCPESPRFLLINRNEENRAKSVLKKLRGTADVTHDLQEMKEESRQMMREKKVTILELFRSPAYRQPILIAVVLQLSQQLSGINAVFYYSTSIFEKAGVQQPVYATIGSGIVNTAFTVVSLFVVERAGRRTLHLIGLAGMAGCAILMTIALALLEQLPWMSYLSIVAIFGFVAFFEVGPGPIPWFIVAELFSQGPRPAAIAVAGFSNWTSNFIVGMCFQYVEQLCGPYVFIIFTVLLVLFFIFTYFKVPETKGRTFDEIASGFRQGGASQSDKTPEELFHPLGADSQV

In the case of `Cc1ccc(N)cc1-c1nc(NC2CC(C)(C)NC(C)(C)C2)nc2c1ccc(=O)n2-c1c(F)cccc1F`, the results for the inhibition in assay [1], in assay [2] and in assay [3] were 0.73%, 1.28% and 2.03%, respectively.
In the same order, the values of `COCCNCc1cccc(-c2ccc3c(Nc4ccc(F)cc4Cl)ccnc3c2)c1` are -1.97%, 2.48% and 0.78%.
In the same order, the values of `O=C(/C=C/c1ccc(Cl)c(Cl)c1)NCCCCCN1CCCC(c2c[nH]c3ccccc23)C1` (stereo not drawn) are 5.68%, 5.33% and 5.49%.
In the same order, the values of `CNC(=O)c1c(NC(=O)c2cccs2)sc2c1CCCC2` are 1.2%, 1.4% and 1.44%.
Take `CCCc1cc(OC)c(C[C@@H]2c3cc(O)c(Cl)cc3CCN2C)cc1OC`: the inhibition in assay [1] amounted to 3.17%; in assay [2] it was 2.87%; in assay [3] it was 3%.
In the same order, the values of `CS(=O)(=O)CCNCc1cccc(-c2ccc3c(Nc4ccc(Oc5ccccc5)cc4)ccnc3c2)c1` are 0.35%, -0.06% and 1.33%.
In the same order, the values of `c1ccc(CCNc2ccnc(Nc3ccc4cn[nH]c4c3)n2)cc1` are 17.8%, 14.8% and 10%.
In the same order, the values of `O=C(Nc1ccc(Cl)c(Cl)c1)Nc1ccc2c(c1)CCNCC2` are -0.33%, 0.96% and 0.79%.
Turning to `Cc1nc2sccn2c1C(=O)NCCc1ccccc1Cl`, the inhibition is 0.29% in assay [1], 1.15% in assay [2] and 1.69% in assay [3].
In the same order, the values of `CC(C)(C)NCCN(Cc1ccc(-c2ccc(C(F)(F)F)cc2)cc1)C(=O)Cn1c(CCc2cccc(F)c2F)nc(=O)c2c1CCC2` are 6.13%, 7.22% and 7.29%.
As for `O=C(Nc1ccc(-c2nc3ccccc3[nH]2)cc1)C1CCN(Cc2ccccc2)CC1`, the inhibition was determined as 16.2% in assay [1], 23.4% in assay [2] and 12.6% in assay [3].
In the same order, the values of `O=C(/C=C/c1ccc(Cl)c(Cl)c1)NCCCCCN1CCC(NC(=O)Nc2cc(Cl)ccc2Cl)CC1` are 9.69%, 8.99% and 9.67%.
In the same order, the values of `CCOc1ccc(C(=O)Nc2cc(Br)c3c(c2)CNCC3)cc1C(F)(F)F` are -0.39%, -2.66% and -2.48%.
In the same order, the values of `CCCCNc1ccc(C(=O)NC2CCN(C[C@H](O)c3ccnc4ccc(OC)cc34)CC2)cc1` are 9.46%, 11.8% and 3.39%.
Turning to `O=c1[nH]ccc2nc(N[C@@H]3CCNC3)nc(Nc3cc(Cl)cc(Cl)c3)c12`, the inhibition in assay [1] worked out at 7.56%; in assay [2], 8.18%; in assay [3] it was 9.4%.
In the same order, the values of `CCCCN1CC[C@@H](CCC(O)c2cc(OCCC)nc3ccc(OC)cc23)[C@@H](CC)C1` (stereo partly drawn) are -0.6%, -1.53% and -1.52%.
In the same order, the values of `CCCCCCN1CCC(NCc2ccc(Cl)cc2)CC1` are 7.59%, 7.61% and 4.28%.
In the same order, the values of `CCC(C)NC(=O)CN1CN(c2ccccc2)C2(CCN(C(=O)c3ccc4ccccc4c3)CC2)C1=O` (stereo not drawn) are 0.98%, -0.53% and -0.96%.
On to `CN(C)CC(O)COc1ccc(Nc2ncc([N+](=O)[O-])c(Nc3ccccc3O)n2)cc1` (stereo not drawn), for which the inhibition in assay [1] came to 2.66%; in assay [2], 3.7%; in assay [3] it was 1.45%.
In the same order, the values of `O=C(Nc1ccccc1Br)N[C@@H]1CCN(c2ccnc3ccccc23)C1` are 4.02%, 5.95% and 3.01%.
In the same order, the values of `CCOc1cc(C(=O)NC2CCN(Cc3ccccc3)CC2)ccc1-c1nc2cc(Cl)ccc2[nH]1` are 4.1%, 5.59% and 3.09%.
In the same order, the values of `COc1ccc(F)cc1-c1ccc(C(=O)N2CCCN(c3ccc(C(F)(F)F)cn3)CC2)cc1` are 2.4%, 1.75% and 4.03%.
Take `COc1ccc(C(=O)O)cc1OCc1ccccc1`: the inhibition was 0.41% in assay [1], -0.29% in assay [2] and 0.75% in assay [3].
In the same order, the values of `COc1ccc2nccc([C@@H](O)CN3CCC(NC(=O)/C=C/c4cc(F)cc(Br)c4)CC3)c2c1` are 6.91%, 4.62% and -0.22%.
In the same order, the values of `COc1ccc2nc(-c3ccccc3)cc(NCCCNc3cc(-c4ccccc4)nc4ccc(OC)cc34)c2c1` are 3.06%, 2.6% and 0.67%.
In the same order, the values of `Cc1ccc2c(c1)NCC21CCN(C[C@@H](O)C2CCN(c3ccnc(Cl)c3)CC2)CC1C` (stereo partly drawn) are 0.9%, 3.08% and 0.18%.
Consider `O=C(Nc1ccc(Br)cc1)c1cc(Br)ccc1NS(=O)(=O)c1ccc(C(F)(F)F)cc1`, for which the inhibition came out at 0.82% in assay [1], 0.98% in assay [2] and 0.46% in assay [3].
In the same order, the values of `COc1cc2c(cc1C(F)(F)F)N(C(=O)Nc1cc(F)c(F)c(-c3cccnc3)c1)CC2` are 10.1%, 1.42% and -4.39%.
For the compound `CCOC(=O)c1cnc2c(OC)cc(OC)c(Cl)c2c1Nc1ccccc1`, the inhibition in assay [1] is 5.44%; in assay [2], 4.89%; in assay [3], 6.19%.
In the case of `N#Cc1ccc2c(c1)CCN(CCC1CCC(NC(=O)Nc3ccncc3)CC1)C2` (stereo not drawn), the inhibition in assay [1] worked out at 5.14%; in assay [2] it was 3.65%; in assay [3], 5.01%.
In the same order, the values of `CCCCCN1CCCC1CNS(=O)(=O)c1ccc(C(=O)Nc2ccc(C(F)(F)F)cc2)cc1` (stereo not drawn) are 4.05%, 3.41% and 1.09%.
In the same order, the values of `Cc1cc(=NN=Cc2ccccc2Cl)c2cc(F)ccc2[nH]1` are 3.99%, 2.95% and 2.23%.
In the same order, the values of `CN1CCN(CCCN(Cc2ccc(-c3ccc(CNCCc4ccccc4)cc3)cc2)C(=O)c2cccs2)CC1` are 2.36%, 1.19% and 3.32%.
On to `Cc1cc(NCCc2ccccc2)nc(N/C(=N/CC(=O)OC(C)(C)C)Nc2ccc(C(F)(F)F)cc2)n1`, for which the values for the inhibition in assay [1], in assay [2] and in assay [3] were 4.08%, 0.44% and 2.34%, respectively.
In the same order, the values of `NCc1cccc(-c2cccc(CNC3CCN(Cc4ccccc4)CC3)c2)c1` are 6.06%, 5.41% and -0.37%.
In the same order, the values of `O=C(c1cccs1)N1N=C(c2cccs2)CC1c1cccc([N+](=O)[O-])c1` (stereo not drawn) are 8.21%, 5.4% and 7.21%.

By inhibition is commonly meant the relative decrease from the control value, in per cent.
